The record followed here is PubChem BioAssay (NCATS).

Assay [1] in a line: Drug repurposing screens with cells derived from glioblastoma tumor samples (AID 1345199). Further: nearly all actives have a fitted effect of over 40% in size. Further: potency means the concentration at half of the fitted maximal effect. On activity, negative = cell killing: on the % scale 0 is the no-effect control and ±100 the full control effect. The conditions noted are these: GBM patient neurospheres viability, ATP luminescence, 48 h. The gist of the method: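 Four patient lines of CD133+ GBM neurospheres were screened at several concentrations; hits were retested in those lines plus three slower-growing GBM lines, using 48-hour treatment and ATP-based viability.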

A short description of assay [2]: P-glycoprotein substrates identified in KB-8-5-11 adenocarcinoma cell line, qHTS therapeutic library screen (AID 1346987). Further: nearly all actives have a fitted effect of over 65% in size. Further: potency means the concentration at half of the fitted maximal effect. On activity change, negative = cytotoxicity: on the % scale 0 is the no-effect control and ±100 the full control effect. Put shortly:
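KB-8-5-11: colchicine-selected sub-line of KB-3-1 over-expressing P-gp; assay medium lacked colchicine. 72 h drug exposure at 37 degree C, CellTiter-Glo.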
On the technique in general: Quantitative high-throughput screening tests each substance at several concentrations.

Assay [3] deals with Glutathione peroxidase 1 (Homo sapiens) (UniProt P07203). Put plainly: Primary qHTS Assay for Inhibitors of Recombinant Selenoprotein Glutathione Peroxidase 1 (GPX1) (AID 1845191). Further: nearly all actives have a fitted effect of over 65% in size. The gist of the method:
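Recombinant GPX1 (10 nM final) was preincubated with compound for 30 min at room temperature, then reacted with 1 mM GSH, 0.5 mM CHP, 0.5 mM NADPH and 100 nM glutathione reductase; NADPH fluorescence (340/450 nm) was read at 0 and 15 min.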

For assay [4], the target named is Phospholipid hydroperoxide glutathione peroxidase GPX4 (Homo sapiens) (UniProt P36969). Put plainly: Primary qHTS Assay for Inhibitors of Recombinant Selenoprotein Glutathione Peroxidase 4 (GPX4) (AID 1845192). Further: on the % scale 0 is the no-effect control and ±100 the full control effect; nearly all actives have a fitted effect of over 65% in size. The settings on record: outcome: dose series up to 50 µM unless noted. Put shortly:
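GR-coupled readout: 100 nM GR, 1 mM GSH, 0.5 mM NADPH; NADPH fluorescence (ex 340/em 450 nm) read at t=0 and after 15 min RT. GPX4 200 nM, preincubated 30 min with compound; substrate 0.5 mM CHP.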

Assay [5] concerns the target Calcium and integrin-binding protein 1 (Homo sapiens) (UniProt Q99828). Nature of the assay: Primary qHTS for Identification of Calcium Integrin Binding Protein 1 (CIB1) Competitor (AID 1508620).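 Further: GST tagged CIB1 binding a fluorescein labelled alphaIIb integrin peptide tracer; top concentration of the series differs between compounds; on the % scale 0 is the no-effect control and ±100 the full control effect.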 The gist of the method:
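Fluorescence polarization competition: CIB1-GST (1 uM final) preincubated with compound 15 min at room temperature, then FITC-labeled alphaIIb peptide (100 nM final) added for another 15 min. Polarization read at Ex 480/Em 540.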

A short description of assay [6]: P-glycoprotein substrates identified in KB-3-1 adenocarcinoma cell line, qHTS therapeutic library screen (AID 1346986). Further: nearly all actives have a fitted effect of over 60% in size.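 Further: potency means the concentration at half of the fitted maximal effect; potency is for cytotoxicity meaning loss of cell viability.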 On activity change, negative = cytotoxicity: on the % scale 0 is the no-effect control and ±100 the full control effect. Put shortly: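 KB-3-1 parental cells and P-gp-overexpressing KB-8-5-11 (colchicine omitted during assay) plated at 500 cells/well, dosed in dose-response, incubated 72 h at 37 degree C. CellTiter-Glo luminescence read; KB-8-5-11 also tested with tariquidar.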

The nature of assay [7]: Primary qHTS for inhibitors of nuclear receptor binding SET domain protein 2 (NSD2) in an isogenic RCH-ACV NSD2 p.E1099K mutant (9B) (AID 1645876). Further: nearly all actives have a fitted effect of over 70% in size. Further: potency means the concentration at half of the fitted maximal effect.
Assay [8] in a line: Primary qHTS for inhibitors of nuclear receptor binding SET domain protein 2 (NSD2) in an RCH-ACV wild type WT cells (2C) (AID 1645877). Further: nearly all actives have a fitted effect of over 70% in size. Further: potency means the concentration at half of the fitted maximal effect.
A short description of assay [9]: qHTS to identify inhibitors of the type 1 interferon - major histocompatibility complex class I in skeletal muscle: primary screen against the NCATS Mechanism Interrogation Plate v5.0 (MIPE) Libary (AID 1347411). Further: nearly all actives have a fitted effect of over 65% in size. Further: potency means the concentration at half of the fitted maximal effect. The gist of the method: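 Immortalized human C25cl48 myoblasts with HiBit knocked into endogenous HLA-B*08:01 were stimulated with 4.0 ng/ml IFN-beta and exposed to compounds (11-point 1:3 titration, top 46 uM final) for 24 hrs at 37 C; HiBiT lytic luminescence measured.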

Assay [10] in a line: qHTS drug screen for cell cycle checkpoint inhibitors in PARPi-resistant BRCA-mutant ovarian cancer cell lines. (AID 1963452; calls by dose curve; further: potency means the concentration at half of the fitted maximal effect). The conditions noted are these: PEO1/OlaR viability, CellTiter-Glo luminescence, 96 h; for Z-AUC: stronger effect = lower value. Put shortly: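 PEO1, PEO4 and PEO1/OlaR ovarian cancer cells, 600 per well, exposed 96 h at 37C to a dilution series. Viability read by CellTiter-Glo luminescence, normalized to DMSO and empty wells; activity summarized as Z-AUC.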

Where [11] appears, read: at 45.9 µM (top of the series), tumour line B.
Where [12] appears, read: at 45.9 µM (top of the series), tumour line D.
[13] abbreviates: at 46.1 µM (top of the series), tumour line C.
Where [14] appears, read: measured here: PEO1 parental Z-AUC.

Values joined by “and” are separate entries in the source; they are usually repeats but may differ in a detail not shown here. Equal entries are not always repeated. Records with an inconclusive call do not appear. Active and inactive are the calls of the source. Unless noted, the call rests on the fitted dose curve; in most records, active means well fitted curve in the direction sought with a large enough effect; inconclusive means small, poorly fitted or top-dose-only effect, or another doubt; inactive means no such curve, though single readings can be large; an effect the other way counts as inactive or inconclusive.

Glutathione peroxidase 1 (Homo sapiens), sequence (P07203 whole entry, looked up): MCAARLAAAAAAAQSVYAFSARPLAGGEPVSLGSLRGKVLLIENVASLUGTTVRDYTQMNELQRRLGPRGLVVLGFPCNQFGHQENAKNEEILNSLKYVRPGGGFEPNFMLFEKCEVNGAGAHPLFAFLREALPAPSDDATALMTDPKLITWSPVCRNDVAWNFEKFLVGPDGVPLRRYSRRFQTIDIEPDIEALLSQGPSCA
Phospholipid hydroperoxide glutathione peroxidase GPX4 (Homo sapiens), sequence (P36969 whole entry, looked up): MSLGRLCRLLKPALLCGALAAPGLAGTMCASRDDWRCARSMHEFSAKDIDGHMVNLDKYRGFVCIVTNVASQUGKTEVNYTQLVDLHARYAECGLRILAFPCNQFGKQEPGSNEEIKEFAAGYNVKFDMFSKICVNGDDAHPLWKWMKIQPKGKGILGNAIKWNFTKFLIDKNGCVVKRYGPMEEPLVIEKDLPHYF
Calcium and integrin-binding protein 1 (Homo sapiens), sequence (Q99828 whole entry, looked up): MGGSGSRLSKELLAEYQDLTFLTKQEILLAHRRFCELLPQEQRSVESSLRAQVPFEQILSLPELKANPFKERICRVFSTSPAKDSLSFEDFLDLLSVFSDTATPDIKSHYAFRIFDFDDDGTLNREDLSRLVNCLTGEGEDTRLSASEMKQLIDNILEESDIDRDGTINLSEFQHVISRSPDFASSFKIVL

With `CCOC(=O)CCC(=O)O[C@H]1[C@H](O[C@@H]2[C@@H](C)[C@H](O[C@H]3C[C@@](C)(OC)[C@@H](O)[C@H](C)O3)[C@@H](C)C(=O)O[C@H](CC)[C@@](C)(O)[C@H](O)[C@@H](C)C(=O)[C@H](C)C[C@@]2(C)O)O[C@H](C)C[C@@H]1N(C)C`, the figures for the activity, negative = cell killing in assay [1] (setting [11]), in assay [1] (setting [12]) and in assay [1] (setting [13]) were -6.36% (inactive), -16.9% (inactive) and 1.07% (inactive), respectively. In addition, the Potency in [1] (tumour line A) is 35.5 µM (active).
In the case of `NCCNCCN`, in assay [2], the Potency entry was “inactive”. For the same molecule, in assay [1] (setting [11]), the activity, negative = cell killing is -28% (inactive). For the same molecule, in assay [1] (tumour line A), the Potency is 28.2 µM (active).
Regarding `CCOC(=O)CN[C@@H](C(=O)N1CC[C@H]1C(=O)NCc1ccc(/C(N)=N/O)cc1)C1CCCCC1`, the Potency entry in [3] and in assay [4] was “inactive” in each case. Further, the activity, negative = cell killing in assay [1] (setting [11]) is -9.76% (inactive); in assay [1] (setting [12]), -14.5% (inactive); in assay [1] (at 46 µM (top of the series), tumour line A) it was -18.3% (inactive); in assay [1] (setting [13]) it was -15.2% (inactive).
For `C=C1/C(=C\C=C2/CCC[C@]3(C)[C@@H]([C@H](C)OCCC(C)(C)O)CC[C@@H]23)C[C@@H](O)C[C@@H]1O`, the activity, negative = cell killing in assay [1] (setting [11]) is -19.1% (inactive); in assay [1] (setting [12]) it was -17.2% (inactive); in assay [1] (setting [13]) it was -27.4% (inactive). Moreover, the Potency in assay [1] (tumour line A) is 25.1 µM (active).
Regarding `CCCCCCCCCCCCCCCCSCC(COC)COP(=O)([O-])OCC[N+](C)(C)C` (configuration not stated), the activity, negative = cell killing in assay [1] (setting [12]) is -10.7% (inactive); in assay [1] (setting [13]), 5.78% (inactive). Also, the Potency in [1] (tumour line A) is 22.4 µM (active).
On to `CCN(CC)C(=O)c1cc(S(=O)(=O)Cc2ccccc2)c(N2CCC(c3ccccc3)CC2)cc1N(CC)CCN(C)C`, for which, in [2], the Potency is 16.4 µM (active). Moreover, in [5], the result was inactive.
In the case of `C#Cc1cccc(Nc2ncnc3cc(OC)c(OC)cc23)c1`, the Potency in assay [6] was 5.17 µM (active); in [2] it was 9.2 µM (active); in assay [7], 14.6 µM (active); in [8] it was 20.6 µM (active). Also, the Potency entry in [3] was “inactive”.
For the molecule `O=C1NC(=O)/C(=C/c2ccc3nccc(-c4ccncc4)c3c2)S1`, the Potency is 1.64 µM (active) in assay [6]; 3.66 µM (active) in assay [2]; 0.829 µM (active) in assay [9]; 920 nM (active) and 332 nM (active) in assay [7]; 920 nM (active) and 525 nM (active) in assay [8]; 1.95 µM (active) in assay [10]. Further, the Potency result in assay [3] and in assay [4] was “inactive” throughout. Also, the Z-AUC in assay [10] (setting [14]) is -1.47; in assay [10] (measured here: PEO4 Z-AUC), -1.84.
For the molecule `CCCCCCCC[N+](C)(C)CCCCCCCC`, in assay [2], the Potency result is “inactive”.
For the molecule `COc1cc(F)ccc1-c1ncnc(Nc2cccc(CS(C)(=N)=O)c2)n1` (configuration not stated), the Potency was 1.46 µM (active) in [6]; 5.17 µM (active) in [2]; 2.34 µM (active) in assay [9]; 0.525 µM (active) in [7]; 0.372 µM (active) in assay [8]. Besides, the Potency entry in assay [3] and in assay [4] was “inactive” each time. Besides, the figures for the Z-AUC in [10], in assay [10] (setting [14]) and in assay [10] (measured here: PEO4 Z-AUC) were -0.906 (inactive), -1.2 and -0.831, respectively.
As for `COc1c(Nc2ncc(Cl)c(N[C@H]3[C@H](C(N)=O)[C@@H]4C=C[C@@H]3C4)n2)ccc2c1CCC(N1CCOCC1)CC2` (some centres not stated), the Potency in assay [6] was 6.51 µM (active); in assay [2], 4.11 µM (active); in assay [7], 1.05 µM (active); in assay [8], 3.32 µM (active). In assay [9], the Potency entry was “inactive”.
As for `CN1CCC(c2c(O)cc(O)c3c(=O)cc(-c4ccccc4Cl)oc23)C1CO` (configuration not stated), the Potency in [6] is 0.92 µM (active); in [2], 5.17 µM (active); in [9], 0.739 µM (active); in [7] it was 0.417 µM (active); in assay [8] it was 0.332 µM (active). The Potency entry in assay [3] and in assay [4] was “inactive” in each case. Besides, the Z-AUC in assay [10] is -0.419 (inactive); in assay [10] (setting [14]) it was -1.06; in assay [10] (measured here: PEO4 Z-AUC) it was -0.725.
`COc1cc(OC)cc(N(CCNC(C)C)c2ccc3ncc(-c4cnn(C)c4)nc3c2)c1`: the Potency is 10.3 µM (active) in assay [6]; 18.4 µM (active) in assay [2]; 13.1 µM (active) in assay [9]; 11.8 µM (active) in assay [7]; 10.5 µM (active) in assay [8]. For the same molecule, the Potency entry in assay [3] and in [4] was “inactive” in each case. Moreover, the results for the Z-AUC in assay [10], in [10] (setting [14]) and in assay [10] (measured here: PEO4 Z-AUC) were -0.272 (inactive), -0.0954 and -0.145, respectively.
Regarding `C=CC(=O)c1ccc2ccccc2c1`, the Potency entry in [6], in assay [2], in [8] and in assay [3] was “inactive” in each case.
Take `CCCCCCCCCCCCC/C=C/[C@@H](O)[C@H](CO)N(C)C`: in assay [6], the activity change, negative = cytotoxicity is -2.89% [at 5.11 µM] (inactive). For the same molecule, the outcome in assay [2] was “inactive [at 5.11 µM]”. Further, the activity change, negative = viability loss in assay [7] is -1.18% [at 4.96 µM] (inactive). Besides, the activity change, negative = cell killing in [8] is 4.48% [at 4.96 µM] (inactive). The Potency entry in assay [3] was “inactive”.
